Data from PubChem BioAssay (EPA / NIEHS).
Activity calls are given as the source filed them. The calls were made as follows: active = hit-call score of the fitted dose curve at least 0.9, where 1 is the maximum; inactive = score below 0.9.

Read-out: E-selectin (Homo sapiens) (UniProt P16581)
Assay: BSK_3C_Eselectin: BioMAP Diversity Plus: 3C Assay for Eselectin Biomarker Activity (AID 2283015)
Settings: primary human endothelial cells (HUVEC); actives raise or lower the signal
Procedure: BSK_3C is a cell-based, multiplexed-readout assay that uses umbilical vein endothelium, a human vascular primary cell, with measurements taken at 24 hours after chemical dosing in a 96-well plate.BSK_3C_Eselectin is an assay component measured in the BSK_3C assay. It measures E-selectin antibody related to regulation of gene expression using ELISA technology.Data from the assay component BSK_3C_Eselectin was analyzed into 1 assay endpoint. This assay endpoint, BSK_3C_Eselectin, was analyzed with bidirectional fitting relative to DMSO as the negative control and baseline of activity. Using a type of binding reporter, gain or loss-of-signal activity can be used to understand changes in the signaling as they relate to the gene SELE. Furthermore, this assay endpoint can be referred to as a primary readout, because this assay has produced multiple assay endpoints where this one serves a signaling function. To generalize the intended target to other relatable targets, this assay endpoint is annotated to the cell adhesion molecules intended target family, where the subfamily is selectins.
The levels of cell surface (or secreted, indicated by the prefix "s") biomarker endpoints were measured by ELISA. Overt cytotoxicity to cells in confluent adherent cultures (all systems other than the BT system) was assessed by measuring total protein levels using sulforhodamine B (SRB) staining in parallel cultures at the time of biomarker measurements, indicated as SRB endpoints. For proliferation assays for adherent cell types, individual cell types are cultured at sub-confluence and relative cell numbers quantified by SRB staining at time points optimized for each system (48 h: 3C and CASM3C systems; 72 h: BT and HDF3CGF systems; 96 h: SAg system). SRB was performed by staining cells with 0.1% SRB after fixation with 10% TCA and reading wells at 560 nm.Viability and proliferation of PBMC (T cells) was quantified by Alamar Blue reduction for the SAg and BT systems. For PBMC viability (referred to as PBMC Cytotoxicity within the assay endpoint names), cells were plated (75,000/well in a 96-well plate) and then chemical samples added for 1 h before addition of activators, SEB and TSST-1 (20 ng/mL final concentration each). Cells were incubated for 90 h. Then, Alamar Blue (20 uL/well) (Invitrogen, Cat DAL1100) was added for 6 h, and the plates were read with a fluorescence microplate reader at 546/580 nm (excitation/emission). For PBMC proliferation, cells were plated and activated as above but incubated for only 16 h prior to addition of Alamar Blue. Plates were read after 6 h.

Chain of E-selectin (Homo sapiens) (P16581 whole entry, looked up): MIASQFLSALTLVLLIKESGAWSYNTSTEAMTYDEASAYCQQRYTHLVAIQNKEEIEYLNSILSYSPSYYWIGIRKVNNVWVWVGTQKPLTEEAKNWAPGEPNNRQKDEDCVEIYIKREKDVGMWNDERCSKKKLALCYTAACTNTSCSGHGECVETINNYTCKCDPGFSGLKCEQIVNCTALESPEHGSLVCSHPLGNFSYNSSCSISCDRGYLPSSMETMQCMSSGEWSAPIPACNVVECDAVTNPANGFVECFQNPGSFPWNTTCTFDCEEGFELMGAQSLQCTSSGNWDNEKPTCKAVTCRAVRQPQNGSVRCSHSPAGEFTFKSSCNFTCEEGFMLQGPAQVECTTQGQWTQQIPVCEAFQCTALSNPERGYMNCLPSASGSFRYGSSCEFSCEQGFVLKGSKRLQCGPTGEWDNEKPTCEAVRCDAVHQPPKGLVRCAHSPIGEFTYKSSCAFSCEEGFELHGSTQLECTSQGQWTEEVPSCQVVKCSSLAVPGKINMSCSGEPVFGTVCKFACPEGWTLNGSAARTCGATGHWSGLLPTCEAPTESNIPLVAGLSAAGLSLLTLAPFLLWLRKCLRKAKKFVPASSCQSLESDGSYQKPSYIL

Row | SMILES | outcome | AC50
1 | O=[N+]([O-])c1cc(C(F)(F)F)ccc1Cl | inactive | 
2 | CNC[C@H](O)c1cccc(O)c1 | inactive | 
3 | Cc1cc(C2(c3cc(C)c(O)cc3C)OS(=O)(=O)c3ccccc32)c(C)cc1O | inactive | 
4 | C[C@H]1C[C@@H]2[C@H]([C@@H](O)C[C@@]3(C)[C@H]2CC[C@]3(O)C(=O)CO)[C@@]2(C)C=CC(=O)C=C12 | inactive | 
5 | CCC(=O)OCc1ccccc1 | inactive | 
6 | CC(=O)/C=C/C1=C(C)CCCC1(C)C | inactive | 
7 | CC(=O)Nc1ccccc1O | inactive | 
8 | CC(C)c1ccc(C(C)C)cc1 |  | 36.1 µM (active)
9 | C#C[C@]1(O)CC[C@H]2[C@@H]3CCC4=Cc5oncc5C[C@]4(C)[C@H]3CC[C@@]21C |  | 1.49 µM (active)
10 | CCCCCCCCC=O | inactive | 
11 | CCn1c2ccccc2c2cc(N)ccc21 | inactive | 
12 | CCCCCCCCCC=O | inactive | 
13 | CC1CCC(C(C)CS)CC1S (stereo not given) |  | 30.6 µM (active)
14 | O=C1OC2(c3cc(Br)c(O)c(Br)c3Oc3c2cc(Br)c(O)c3Br)c2c(Cl)c(Cl)c(Cl)c(Cl)c21 |  | 5.06 µM (active)
15 | Nc1cc([N+](=O)[O-])ccc1Cl | inactive | 
16 | CN(CCOc1ccc(CC2SC(=O)NC2=O)cc1)c1ccccn1 (stereo not given) |  | 3.97 µM (active)
17 | CCCCC/C=C/C=C/C=O |  | 30.1 µM (active)
18 | O=C(O)C[C@H](O)C[C@H](O)/C=C/c1c(C2CC2)nc2ccccc2c1-c1ccc(F)cc1 | inactive | 
19 | CC(=O)[C@H]1CC[C@H]2[C@@H]3CC=C4C[C@@H](O)CC[C@]4(C)[C@H]3CC[C@]12C | inactive | 
20 | Cc1ccc(O)c(C(C)(C)C)c1 |  | 25.5 µM (active)

Row | SMILES | outcome | AC50
21 | c1ccc2c(c1)c1cccc3ccc4cccc2c4c31 | inactive | 
22 | CC(C)(COC(=O)c1ccccc1)COC(=O)c1ccccc1 |  | 20 µM (active)
23 | CC[Si](OC(C)=O)(OC(C)=O)OC(C)=O | inactive | 
24 | C=C[Si](OCC)(OCC)OCC | inactive | 
25 | CCCCC(CC)COCCC#N (stereo not given) | inactive | 
26 | CCCCC(CC)COC(=O)/C=C\C(=O)OCC(CC)CCCC (stereo not given) | inactive | 
27 | CC(=O)O[C@]1(C(C)=O)CC[C@H]2[C@@H]3C[C@H](C)C4=CC(=O)CC[C@]4(C)[C@H]3CC[C@@]21C | inactive | 
28 | CC1COc2ccccc2N1C(=O)C(Cl)Cl (stereo not given) |  | 20 µM (active)
29 | O=C1CCCCCCCCCCCCCCO1 |  | 20 µM (active)
30 | C=CCOC(=O)CCC1CCCCC1 | inactive | 
31 | BrC1CCC(Br)C(Br)CCC(Br)C(Br)CCC1Br (stereo not given) | inactive | 
32 | O=C(O)c1cn(C2CC2)c2cc(N3CCNCC3)c(F)cc2c1=O | inactive | 
33 | COc1cc(C=O)ccc1OC(=O)C(C)C | inactive | 
34 | Nc1cc([N+](=O)[O-])ccc1O | inactive | 
35 | N#Cc1ccc(CC(=NNC(=O)Nc2ccc(OC(F)(F)F)cc2)c2cccc(C(F)(F)F)c2)cc1 | inactive | 
36 | O=C=NC1CCC(CC2CCC(N=C=O)CC2)CC1 (stereo not given) | inactive | 
37 | COC(=O)c1ccc(C)cc1 | inactive | 
38 | c1ccc2sc(SN(C3CCCCC3)C3CCCCC3)nc2c1 |  | 1.78 µM (active)
39 | O=C(O)c1cn(-c2ccc(F)cc2)c2cc(N3CCNCC3)c(F)cc2c1=O | inactive | 
40 | CC(=O)OCCC(C)CC(C)(C)C (stereo not given) | inactive | 
